Read-out in assay [1]: serum amyloid A (SAA), SAA1 (gene 6288)
Put plainly: BSK_CASM3C_SAA: BioMAP Diversity Plus: CASM3C Assay for serum amyloid A (SAA) Biomarker Activity (AID 2283049).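 Note: SAA protein level quantified by ELISA.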 Conditions: primary human coronary artery smooth muscle cells; actives raise or lower the signal.

The nature of assay [2]: BSK_CASM3C_SRB: Viability Assessment in the BioMAP Diversity Plus: CASM3C Assay (AID 2283050).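 Note: cells exposed to compound for 24 h.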 Conditions: primary human coronary artery smooth muscle cells.
Read-out in assay [3]: Thrombomodulin, THBD (gene 7056)
Put plainly: BSK_CASM3C_Thrombomodulin: BioMAP Diversity Plus: CASM3C Assay for Thrombomodulin Biomarker Activity (AID 2283051).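 Note: thrombomodulin protein level measured by ELISA 24 h after dosing.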 Conditions: primary human coronary artery smooth muscle cells; actives raise or lower the signal.

Read-out in assay [4]: Tissue Factor, F3 (gene 2152)
Put plainly: BSK_CASM3C_TissueFactor: BioMAP Diversity Plus: CASM3C Assay for Tissue Factor Biomarker Activity (AID 2283052).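 Note: cell surface tissue factor protein level read by ELISA.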 The settings on record: primary human coronary artery smooth muscle cells; actives raise or lower the signal.

Read-out in assay [5]: Interferon-gamma inducible Protein 10 (IP10), CXCL10 (gene 3627)
Put plainly: BSK_hDFCGF_IP10: BioMAP Diversity Plus: hDFCGF Assay for Interferon-gamma inducible Protein 10 (IP10) Biomarker Activity (AID 2283053). The settings on record: primary human foreskin fibroblasts; actives raise or lower the signal. The procedure, abridged: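 Chemical-treated human skin fibroblasts (primary) were sampled at 24 h for IP-10 by ELISA. Both increases and decreases relative to DMSO were scored.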

Read-out in assay [6]: Urokinase-type plasminogen activator receptor (uPAR), PLAUR (gene 5329)
Put plainly: BSK_CASM3C_uPAR: BioMAP Diversity Plus: CASM3C Assay for Urokinase-type plasminogen activator receptor (uPAR) Biomarker Activity (AID 2283054).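 Note: cell-surface uPAR protein level quantified by ELISA.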 Conditions: primary human coronary artery smooth muscle cells; actives raise or lower the signal.

Read-out in assay [7]: Vascular cell adhesion molecule 1 (VCAM1), VCAM1 (gene 7412)
Put plainly: BSK_CASM3C_VCAM1: BioMAP Diversity Plus: CASM3C Assay for Vascular cell adhesion molecule 1 (VCAM1) Biomarker Activity (AID 2283055).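 Note: VCAM-1 protein level quantified by ELISA on the cells.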 Conditions: primary human coronary artery smooth muscle cells; actives raise or lower the signal.

Read-out in assay [8]: Collagen III, COL3A1 (gene 1281)
Put plainly: BSK_hDFCGF_CollagenIII: BioMAP Diversity Plus: hDFCGF Assay for Collagen III Biomarker Activity (AID 2283056). Conditions: primary human foreskin fibroblasts; actives raise or lower the signal. The procedure, abridged:
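Cells: human foreskin fibroblasts, primary. Dosing followed by 24 h incubation, then ELISA for collagen III. Both increases and decreases scored relative to DMSO.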

Read-out in assay [9]: Epidermal growth factor receptor (EGFR), EGFR (gene 1956)
Put plainly: BSK_hDFCGF_EGFR: BioMAP Diversity Plus: hDFCGF Assay for Epidermal growth factor receptor (EGFR) Biomarker Activity (AID 2283057). Conditions: primary human foreskin fibroblasts; actives raise or lower the signal. The procedure, abridged:
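Cell-based multiplexed assay in primary human foreskin fibroblasts. EGFR is read by ELISA 24 h after treatment and compared with DMSO controls.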

Read-out in assay [10]: Interleukin-8 (IL8), CXCL8 (gene 3576)
Put plainly: BSK_hDFCGF_IL8: BioMAP Diversity Plus: hDFCGF Assay for Interleukin-8 (IL8) Biomarker Activity (AID 2283058). Conditions: primary human foreskin fibroblasts; actives raise or lower the signal. The procedure, abridged: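 IL-8 levels from compound-treated primary human fibroblasts were read by ELISA at 24 h, with DMSO serving as baseline for bidirectional fitting.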

Assay [11] can be described thus: BSK_hDFCGF_Proliferation: Cell Proliferation Assessment in the BioMAP Diversity Plus: hDFCGF Assay (AID 2283059).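 Note: curves fitted for both rise and fall of signal versus DMSO baseline.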 Conditions: primary human foreskin fibroblasts. The method, boiled down: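 This proliferation readout used SRB total-protein staining of human foreskin fibroblasts […], normalized to DMSO with bidirectional curve fitting.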
Read-out in assay [12]: Macrophage colony-stimulating factor (MCSF), CSF1 (gene 1435)
Put plainly: BSK_hDFCGF_MCSF: BioMAP Diversity Plus: hDFCGF Assay for Macrophage colony-stimulating factor (MCSF) Biomarker Activity (AID 2283060). Conditions: primary human foreskin fibroblasts; actives raise or lower the signal. The procedure, abridged:
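M-CSF levels, determined by ELISA, are taken at 24 h after dosing human skin fibroblasts. Responses in either direction are fitted with DMSO serving as the baseline.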

Assay [13] is described as follows: BSK_hDFCGF_SRB: Viability Assessment in the BioMAP Diversity Plus: hDFCGF Assay (AID 2283061).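 Note: cells exposed to compound for 24 h before the read.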 Conditions: primary human foreskin fibroblasts. The procedure, abridged:
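Cells were dosed with test chemical, cultured 24 h, fixed with 10% TCA, then stained with 0.1% SRB and read at 560 nm. The fibroblasts were human foreskin primary cells, and DMSO served as baseline.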

Read-out in assay [14]: TIMP metallopeptidase inhibitor 1 (TIMP1), TIMP1 (gene 7076)
Put plainly: BSK_hDFCGF_TIMP1: BioMAP Diversity Plus: hDFCGF Assay for TIMP metallopeptidase inhibitor 1 (TIMP1) Biomarker Activity (AID 2283062). The settings on record: primary human foreskin fibroblasts; actives raise or lower the signal. The procedure, abridged:
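Fibroblasts from human foreskin are treated with test chemical and harvested at 24 h. TIMP-1 is quantified by ELISA, and gain or loss of signal is scored against DMSO.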

Read-out in assay [15]: Matrix Metallopeptidase 1 (MMP1), MMP1 (gene 4312)
Put plainly: BSK_hDFCGF_MMP1: BioMAP Diversity Plus: hDFCGF Assay for Matrix Metallopeptidase 1 (MMP1) Biomarker Activity (AID 2283064). Conditions: primary human foreskin fibroblasts; actives raise or lower the signal. The method, boiled down: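 ELISA read-out of MMP1 from human foreskin fibroblasts (primary skin cells), 24 h post-dose. Gain or loss of signal was fitted bidirectionally versus DMSO negative control; cytotoxicity was checked by SRB in parallel cultures.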

Read-out in assay [16]: Vascular cell adhesion molecule 1 (VCAM1), VCAM1 (gene 7412)
Put plainly: BSK_hDFCGF_VCAM1: BioMAP Diversity Plus: hDFCGF Assay for Vascular cell adhesion molecule 1 (VCAM1) Biomarker Activity (AID 2283065).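 For AC50: VCAM-1 protein level quantified by ELISA after 24 h chemical exposure.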 The settings on record: primary human foreskin fibroblasts; actives raise or lower the signal. The method, boiled down:
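Cells are dosed, cultured for 24 h, then VCAM-1 is quantified by ELISA; signal increases and decreases are both fitted relative to DMSO.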

Read-out in assay [17]: Plasminogen activator inhibitor-1 (PAI1), SERPINE1 (gene 5054)
Put plainly: BSK_hDFCGF_PAI1: BioMAP Diversity Plus: hDFCGF Assay for Plasminogen activator inhibitor-1 (PAI1) Biomarker Activity (AID 2283066). The settings on record: primary human foreskin fibroblasts; actives raise or lower the signal. The procedure, abridged: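 Human skin fibroblast cultures receive chemical for 24 h before PAI-1 is measured by ELISA; signal changes are fitted bidirectionally against DMSO-treated wells.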

Read-out in assay [18]: Intercellular Adhesion Molecule 1 (ICAM1), ICAM1 (gene 3383)
Put plainly: BSK_KF3CT_ICAM1: BioMAP Diversity Plus: KF3CT Assay for Intercellular Adhesion Molecule 1 (ICAM1) Biomarker Activity (AID 2283067). Conditions: primary human keratinocytes with fibroblasts; actives raise or lower the signal. The procedure, abridged: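 Dose the keratinocyte/fibroblast co-culture, wait 24 h, measure ICAM-1 by ELISA, then fit increases or decreases against DMSO. Cytotoxicity is checked in parallel cultures by SRB total-protein staining.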

Read-out in assay [19]: Interferon-gamma inducible Protein 10 (IP10), CXCL10 (gene 3627)
Put plainly: BSK_KF3CT_IP10: BioMAP Diversity Plus: KF3CT Assay for Interferon-gamma inducible Protein 10 (IP10) Biomarker Activity (AID 2283068). Conditions: primary human keratinocytes with fibroblasts; actives raise or lower the signal. The procedure, abridged:
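Signal is secreted/surface IP-10 by ELISA in a human primary skin co-culture of keratinocytes and foreskin fibroblasts, taken 24 h post-dosing; DMSO served as negative control.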

Read-out in assay [20]: Monokine induced gamma interferon (MIG), CXCL9 (gene 4283)
Put plainly: BSK_hDFCGF_MIG: BioMAP Diversity Plus: hDFCGF Assay for Monokine induced gamma interferon (MIG) Biomarker Activity (AID 2283063). The settings on record: primary human foreskin fibroblasts; actives raise or lower the signal. The procedure, abridged: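 MIG signal, determined by ELISA, reflects 24 h chemical exposure of human skin primary fibroblasts. DMSO serves as negative control and baseline.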

“And” between values parts separate entries of the source, which are not always exact repeats. Equal values may be shown once. Where a structure was tested more than once in an assay, its records may differ in their call. The source made the active and inactive calls. Rule for the calls: active = hit-call score of the fitted dose curve at least 0.9, where 1 is the maximum; inactive = score below 0.9.

A word on the AC50: it is the concentration at which the activity in the assay is half-maximal.

For the compound `N[C@@H](Cc1cc(I)c(Oc2ccc(O)c(I)c2)c(I)c1)C(=O)O`, the result in [1], in assay [2], in [3], in assay [4], in assay [5] and in [6] was inactive. Further, the result in assay [7], in assay [8], in [9], in assay [10], in assay [12] and in assay [13] was inactive. The outcome in assay [14], in assay [15], in [17], in assay [18] and in [19] was inactive. Further, the AC50 is 8.65 µM (active) in assay [11] and 6.76 µM (active) in assay [16].

Turning to `S=C(S)NCCNC(=S)S.[Mn+2].[S-]C([S-])=NCCN=C([S-])[S-].[Zn+2]`, the outcome in [1], in [2], in assay [3], in assay [4], in assay [5] and in assay [6] was inactive. Further, the result in assay [7], in assay [8], in [10], in assay [12], in assay [13] and in assay [14] was inactive. Further, the result in assay [15], in assay [16], in assay [17], in assay [18] and in assay [19] was inactive. Also, the AC50 in [4] is 4.17 µM (active) [middle of 4 runs]; in [5], 10.4 µM (active); in [12], 1.41 µM (active); in [16], 5.37 µM (active) and 12.4 µM (active).

Consider `CSC(=O)c1cccc2nnsc12`, for which the result in assay [1], in assay [2], in [4], in assay [5], in [6] and in [7] was inactive. The outcome in [8], in [10], in [11], in assay [12], in assay [13] and in assay [14] was inactive. In addition, the outcome in assay [20], in [15], in assay [16], in assay [17], in [18] and in assay [19] was inactive. In addition, the concentration at half-maximal activity (AC50) in assay [3] was 20 µM (active).

With `COC(=O)CSc1cc(N=c2sc(=O)n3n2CCCC3)c(F)cc1Cl`, the outcome in assay [1], in assay [2], in assay [3], in assay [4], in assay [5] and in [6] was inactive. For the same compound, the result in [7], in [8], in assay [9], in [10], in assay [11] and in assay [12] was inactive. In addition, the outcome in assay [13], in [14], in assay [15], in assay [16], in [17] and in [18] was inactive. Further, in assay [19], the result was inactive.

Consider `COC(=O)c1ccc(I)cc1S(=O)(=O)NC(=O)Nc1nc(C)nc(OC)n1`, for which the result in assay [1], in assay [2], in assay [3], in assay [4], in [5] and in assay [6] was inactive. Further, the result in assay [7], in assay [8], in assay [9], in [10], in [11] and in assay [12] was inactive. The result in assay [13], in assay [14], in [15], in assay [16], in assay [17] and in [18] was inactive. Also, the outcome in [19] was inactive.

Consider `Cc1nn(C)c(Oc2ccccc2)c1C=NOCc1ccc(C(=O)OC(C)(C)C)cc1`, for which the result in assay [1], in [2], in assay [4], in assay [6], in [7] and in assay [10] was inactive. Moreover, the result in [14] and in assay [18] was inactive. For the same compound, the AC50 in assay [3] was 16.3 µM (active); in [5], 27.9 µM (active); in [8], 4.21 µM (active); in assay [9], 3.95 µM (active); in [11], 6.94 µM (active); in assay [12], 18.8 µM (active). The AC50 is 15.4 µM (active) in assay [13]; 34.5 µM (active) in assay [15]; 13.9 µM (active) in assay [16]; 24.2 µM (active) in assay [17]; 13 µM (active) in assay [19].

These data come from PubChem BioAssay (EPA / NIEHS).
